The assay is described as follows: TERT promoter activity modulators, primary screen, cell-based, luciferase reporter, human (AID 1259240). Conditions: A2780 TERT promoter luciferase reporter, 16 h; at 20 µM, fold versus average of vehicle-only wells. (A reporter such as luciferase makes a cellular process visible.)

Unmarked numbers belong to inactive results. The source made the active and inactive calls. Rule as the data show it: active = fold change mostly below about -2 (no sharp cut-off); inactive = mostly above about -1.8.

As to `CN1CCN(C(=O)c2cc3c(=O)[nH]c4ccccc4c3n2C)CC1`, the fold change was -1.19.
For the molecule `CCOC(=O)N1CCC(Nc2ccc3nncn3n2)CC1`, the fold change was -1.14.
For `CN1CCN(C(=O)c2ccc3c(Cl)c4c(nc3c2)CCC4)CC1`, the fold change was 1.03.
On the same count and under the same terms, the figure for `CC(=O)c1cccc(NC(=O)Nc2ccc3snnc3c2)c1` is -1.05; for `CCCCN(CC)S(=O)(=O)c1ccc2c(c1)n(C)c(=O)c(=O)n2C` it is 1.13; for `O=c1cc(CSc2nnnn2-c2ccccc2)nc2nc[nH]n12` it is -2.26 (active).
The same measure, in the same setting: the figure for `COc1ccccc1/C=C/C=c1\sc2nc(-c3ccco3)nn2c1=O` is 1.41; for `CCOC(=O)C1CCCN(c2c(OCC)c(=O)c2=O)C1` (stereo not drawn) it is 1.23; for `Cc1c(NC(=O)c2cc(CC(C)C)on2)c(=O)n(-c2ccccc2)n1C` it is -1.7.
On the same count and under the same terms, the figure for `Cn1c(=O)c2c(SCC(=O)N3CCOCC3)nc(-c3ccco3)nc2n(C)c1=O` is 1.36.
For the molecule `Cc1cc(C)c2sc(-c3ccccc3)cc(=O)c2c1`, the fold change was -37 (active).
Same read-out and setting: the figure for `CCOC(=O)N1CCC(Nc2c(N3CCCCC3C)c(=O)c2=O)CC1` (stereo not drawn) is 1.02.
In the case of `Fc1ccc(OCc2nc(-c3ccc(-n4cccc4)cc3)no2)cc1`, the fold change was -1.22.
As to `CCC(Sc1nnc(-c2c[nH]c3ccccc23)n1CCOC)C(=O)OC` (stereo not drawn), the molecule was called inactive.
With `COC(=O)c1[nH]c(=O)c2ccccc2c1O`, the fold change was -1.15.
`CN(CC(=O)Nc1nccs1)S(=O)(=O)c1ccc2c(c1)n(C)c(=O)c(=O)n2C`: the fold change is 1.27.
Turning to `CCS(=O)(=O)N1CCN(Cc2c[nH]c3ccccc23)CC1`, the fold change was -1.08.
The same measure, in the same setting: the figure for `COc1ccc(-c2cc(N)n(S(=O)(=O)c3ccc([N+](=O)[O-])cc3)n2)cc1OC` is 1.17.
The same measure, in the same setting: then `Nc1cc(-c2ccccc2)nn1S(=O)(=O)c1cccc([N+](=O)[O-])c1`, with 1.1; and `CCOC(=O)N1CCC(Nc2c(N3CCOCC3)c(=O)c2=O)CC1`, with -1.09; and `Cc1ccc2nc(NCc3ccc4c(c3)OCO4)c3nncn3c2c1`, with 1.52.
As for `Cc1cccc(NC(=O)C2CCCN(S(=O)(=O)c3cnc[nH]3)C2)n1` (stereo not drawn), the fold change was -2.48 (active).
Same read-out and setting: the figure for `CC1CCC(NC(=O)Cn2c(=O)c(C(F)(F)F)nc3ccccc32)CC1` (stereo not drawn) is -1.07.
The same measure, in the same setting: then `CCOC(=O)C1CCN(c2c(NCCCN3CCCCCC3)c(=O)c2=O)CC1`, with -1.3; and `CCN1C(=O)/C(=c2\sc3nc(-c4cccc(C)c4)nn3c2=O)c2cc(Br)ccc21`, with -1.02; and `O=C(c1cccc(Cl)c1)N1CCN(c2ccc3nnc(-c4ccccc4)n3n2)CC1`, with 1.
For the molecule `COc1ccc2c(NCC3=CC=CC3)cc(C)nc2c1`, the fold change was -1.73.
For `C=CCOc1ccc(-c2nc3s/c(=C\c4cccc(OC(C)=O)c4)c(=O)n3n2)cc1`, the fold change was 1.2.
The same measure, in the same setting: then `COc1cc2c(cc1OC)C(c1ccc(C)c(Br)c1)CC(=O)N2` (stereo not drawn), with -1.04; and `CCc1ccc(S(=O)(=O)n2c(C)nc3ccccc32)cc1`, with -2.42 (active); and `CCOc1cc(C2NC(=O)c3n[nH]c(C)c32)ccc1O` (stereo not drawn), with 1.27.
Take `O=C(CN1C(=O)COc2ccc(S(=O)(=O)N3CCCC3)cc21)NCCCN1CCOCC1`: the fold change was -1.17.
As to `Cc1c(NC(=O)C2CC(c3ccc(F)cc3)=NO2)c(=O)n(-c2ccccc2)n1C` (stereo not drawn), the fold change was 1.46.
The same measure, in the same setting: the figure for `Clc1ccc2c(c1)C1CC(c3ccccc3)=NN1C(c1ccncc1)O2` (stereo not drawn) is -1.13.
With `CCOC(=O)C1=C(CS(=O)(=O)c2ccc(Cl)cc2)NC(=O)NC1c1ccc(F)cc1` (stereo not drawn), the fold change was 1.41.
Same read-out and setting: then `O=c1oc2cc(O)ccc2cc1S(=O)(=O)c1ccc(Cl)cc1`, with -2.04 (active).
Take `CCN1/C(=C/C=C/c2sc3cc(NC(C)=O)ccc3[n+]2CC)Sc2cc(NC(C)=O)ccc21`: the fold change was -2.62 (active).
On to `CCc1c2c(nc3sc(C(=O)NCc4ccc5c(c4)OCO5)c(N)c13)CC(C)(C)CC2=O`, for which the fold change was -1.01.
Regarding `O=C(CC(=O)Nc1ccccn1)Nc1ccc2nc3n(c(=O)c2c1)CCCCC3`, the fold change is -1.11.
As to `Cc1nnc2ccc(N3CCC(C)CC3)nn12`, the fold change is 1.03.
Same read-out and setting: then `CN(CC(=O)NC(C)(C)C)S(=O)(=O)c1ccc2c(c1)c(=O)n(C)c(=O)n2C`, with -1.36.
The same measure, in the same setting: then `COc1ccc(-c2nnc3c4ccccc4c(C)nn23)cc1S(=O)(=O)NC(C)C`, with -1.07.
`CCn1c(SCc2nc(-c3ccc(Cl)cc3)no2)nnc1-c1ccco1`: the fold change is -2.86 (active).

Values taken from PubChem BioAssay AID1259240 (Keith Lab, Institute of Cancer Science, University of …, 2017).
